An excerpt weighted towards active compounds, which were near 2.9% of everything screened.
SMARCA2 activ: SMARCA2 (BRM) function activators, primary screen, cell-based, luminescence, high throughput; MG213 cells, MMTV-luciferase reporter, dexamethasone, overnight; activation, % at 9.1 µM; hit rate 1% among 370,000; in the data active = activation above about 7.8%;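 note: 0% = vehicle wells and 100% = reference activator wells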
FAS TE block: FAS thioesterase domain inhibitors, primary screen, biochemical, fluorescence intensity, uHTS. hit rate 0.67% among 360,000. inhibition, % at 15 µM. Fatty acid synthase (Homo sapiens), P49327. recombinant FAS-TE, OMFH fluorogenic substrate, fluorescence endpoint;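 active = compounds whose normalised, plate-corrected inhibition of enzyme fluorescence in the single-dose primary screen is 50% or more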;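 note: 0% = DMSO with enzyme and 100% = substrate without enzyme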
FXN GAA850 act: FXN promoter activators, primary screen, cell-based, luciferase luminescence, HEK293 lucGAA850; hit rate 0.56% among 360,000; AID 540364, 2011; activation, % at 6 µM; HEK293 lucGAA850 FXN promoter luciferase reporter, 24 h; percent of 10 µM SAHA response;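 active = activation above the average of all compounds screened plus 3 SD, cutoff fixed separately per campaign, cut at about 7.5% in these data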;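 note: 0% = DMSO wells and 100% = 10 µM SAHA wells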
proKLK7 act: proKLK7 zymogen activators, primary screen, biochemical, fluorescence intensity; activation, % at 7 µM; purified proKLK7, EDANS-DABCYL substrate fluorescence; 100% is mature enzyme control, 0% vehicle; Kallikrein-7 (Homo sapiens), P49862; hit rate 0.9% among 370,000; AID 652039, 2013;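 active = activation above the mean of all tested compounds plus 3 SD, computed per campaign excluding outliers beyond control limits, cut at about 13% in these data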
Target sequence (P49862 whole entry, looked up): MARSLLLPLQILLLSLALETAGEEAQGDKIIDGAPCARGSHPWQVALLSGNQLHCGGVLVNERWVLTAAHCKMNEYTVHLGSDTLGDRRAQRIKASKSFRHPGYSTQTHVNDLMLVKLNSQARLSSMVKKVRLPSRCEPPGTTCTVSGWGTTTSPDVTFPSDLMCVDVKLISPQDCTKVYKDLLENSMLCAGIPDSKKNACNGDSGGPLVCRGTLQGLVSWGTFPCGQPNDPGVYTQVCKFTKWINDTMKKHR
FAS-TE inh conf: FAS thioesterase domain inhibitors, confirmation, biochemical, fluorescence intensity, single concentration | shares compounds with FAS TE block | hit rate 45% among 2,300 | inhibition, % at 15 µM | AID 624325, 2012 | recombinant FAS-TE, OMFH fluorogenic substrate;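 active = compounds inhibiting the enzyme by at least 50% at 15 µM in any one of the replicates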;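 note: 0% = enzyme with DMSO only and 100% = wells lacking enzyme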
* = called active by the depositor; · = not tested or not shown.

SMILES | SMARCA2 activ | FAS TE block | FXN GAA850 act | proKLK7 act | FAS-TE inh conf
CCc1cc2c(=O)c(-c3nc4ccccc4n3C)coc2c(CN2CCC(C)CC2)c1O | -2 | -6 | 1 | 5 | ·
Cc1ccc2cc3cc(C(=O)NCCCN4CCCC4)oc3nc2c1 | -1 | -2 | 2 | 11 | ·
CCNc1ccc(C(=O)N/N=C/c2c(C)nn(-c3ccccc3)c2N2CCCC2)cc1[N+](=O)[O-] | -2 | 70* | 3 | -1 | 22
O=c1oc(-c2ccco2)nc2sc3c(c12)CCCC3 | -1 | 66* | 1 | 0 | 24
COc1ccc(S(=O)(=O)O/N=C2\CCSc3ccc(C)cc32)cc1 | -3 | 28 | -3 | -1 | ·
CCCCOc1ccc(C(=O)N/C(=C\c2ccc([N+](=O)[O-])cc2)C(=O)OCc2ccco2)cc1 | -1 | 60* | -1 | 0 | 40
COC(=O)C(C(=O)OC)c1ccccc1NS(=O)(=O)c1c(C)cc(C)cc1C | -4 | · | · | 0 | ·
O=C(CCn1c(=S)[nH]c2ccccc2c1=O)NCC1CCCO1 (stereo unspecified) | · | -4 | -3 | · | ·
CCn1cc(C(=O)NCc2ccco2)c(=O)c2cc(S(=O)(=O)N3CCC(C)CC3)ccc21 | -5 | 74* | -4 | 0 | 84*
COc1ccc(CN(CCC(c2ccccc2)c2ccc(OC(C)C)cc2)C(=O)CCl)cc1OC (stereo unspecified) | -10 | 52* | 0 | 1 | 4
CC(C)CC1NC(=O)c2cc3ccccc3cc2-n2c1nc1cc(Cl)ccc1c2=O (stereo unspecified) | 1 | 82* | 0 | 0 | 17
CCOc1ccc(NC(=O)COC(=O)c2cc([N+](=O)[O-])ccc2N2CCOCC2)cc1 | -2 | 61* | 0 | 0 | 39
Cc1cccc(NC(=O)c2nc[nH]c2C(=O)NCCN(CCNC(=O)c2[nH]cnc2C(=O)Nc2cccc(C)c2)CCNC(=O)c2[nH]cnc2C(=O)Nc2cccc(C)c2)c1 | 1 | 84* | 2 | 0 | 1
O=C(NC(=S)NC1CCS(=O)(=O)C1)c1ccccc1F (stereo unspecified) | -3 | -6 | 1 | -1 | ·
COc1ccc([N+](=O)[O-])cc1NC(=O)Nc1ccccc1 | -4 | 58* | -2 | 0 | 62*
O=C(NC1CCC1)C1CCC(=O)N(Cc2cccc(F)c2)C1 (stereo unspecified) | -2 | -6 | 3 | -1 | ·
Cc1ccc(NS(=O)(=O)c2cccc(C(=O)N/N=C/c3c(C)nn(-c4ccccc4)c3N3CCCC3)c2)c(C)c1 | -2 | 51* | -2 | -11 | 19
O=C(O)c1cc(NS(=O)(=O)c2cccs2)cc(NS(=O)(=O)c2cccs2)c1 | 0 | -6 | 0 | 0 | ·
CC1=C(C(=O)O)N2C(=O)C(NC(=O)c3ccn(C)n3)C2SC1 (stereo unspecified) | 2 | -4 | -2 | -1 | ·
Cn1c(=NC(=O)c2ccc(S(=O)(=O)N3CCCc4ccccc43)cc2)sc2cc(S(C)(=O)=O)ccc21 | 1 | 83* | 1 | 0 | 11
CCOC(=O)c1sc(=NC(=O)c2cccc(Br)c2)n(C)c1C | 0 | -1 | 2 | 0 | ·
COc1ccc2nc(NC(=O)c3ccc([N+](=O)[O-])o3)sc2c1 | 4 | 58* | 2 | -1 | 51*
NC(=O)C1CCN(C(=O)CN(c2cccc(C(F)(F)F)c2)S(=O)(=O)c2ccccc2)CC1 | 0 | -10 | 2 | -1 | ·
CC1CCc2nn(CC(=O)NCc3ccc(F)cc3)cc2C1 (stereo unspecified) | -1 | 2 | 1 | 0 | ·
Cc1cc(C)cc(NC(=O)CCNC(=O)c2ccc([N+](=O)[O-])cc2)c1 | -4 | 69* | 0 | 0 | 16
SMILES | SMARCA2 activ | FAS TE block | FXN GAA850 act | proKLK7 act | FAS-TE inh conf
O=C(c1nn2c(C(F)(F)F)cc(-c3ccco3)nc2c1Br)N1CCCc2ccccc21 | -2 | 14 | 0 | -4 | ·
Cc1cccc(NC(=S)N(Cc2cccs2)Cc2cc3cc(C)ccc3[nH]c2=O)c1 | -2 | 24 | 1 | 1 | ·
CCc1cc2c(=O)c(-c3nc4ccccc4n3C)coc2c(CN2CCN(C)CC2)c1O | -4 | -9 | 1 | 9 | ·
CC(=O)c1cc(NC(=O)c2ccc(C)cc2)c(=O)oc1C | 5 | -3 | 6 | 0 | ·
COc1ccc(NC(=O)c2ccc3ccccc3n2)cc1S(=O)(=O)Nc1ccccc1Cl | -6 | 64* | -4 | -1 | 13
CCCc1cc(=O)c2c(O)cccc2o1 | 0 | -3 | 2 | 0 | ·
CCN(CC)C(=O)CSc1nnc(SC(C)C(=O)NC2CC2)s1 (stereo unspecified) | 0 | -11 | -1 | 0 | ·
Cc1ccc(S(=O)(=O)N2[C@H](C(C)C)[C@H]3[C@H]4C(=O)N(c5ccccc5)C(=O)[C@H]4CC(=O)[C@H]3[C@@H]2c2ccccc2)cc1 | -1 | 68* | · | 0 | 42
Cc1c(Cl)c([N+](=O)[O-])nn1Cc1ccc(C(=O)Nc2ccc(Cl)cn2)o1 | -2 | 38 | -5 | 0 | ·
CCOC(=O)/C(=C/c1ccc(N2CCC(c3ccccc3)=N2)cc1)C(C)=O | · | -17 | -13 | · | ·
Cc1cccc(N2CCN(S(=O)(=O)c3ccc4c(c3)CC(C)N4C(=O)C3CC3)CC2)c1C (stereo unspecified) | -2 | 65* | 0 | 0 | 14
COc1ccc(NC(=S)N2CCN(c3ccc4c(c3)C3CCN(C(=O)OCc5ccccc5)C4C3)CC2)c(OC)c1 (stereo unspecified) | -4 | 57* | · | 0 | 11
NS(=O)(=O)c1ccc(N2N=C(c3ccccc3)CC2c2cccc(Br)c2)cc1 (stereo unspecified) | -5 | 22 | 0 | -205 | ·
CC(C)c1ccc(CSc2ccc(S(=O)(=O)N3CCOCC3)cn2)cc1 | 5 | 69* | 2 | 0 | 36*
CC1(C)CC(=O)C=C(Nc2ccccc2NC(=O)c2cc(F)cc(F)c2)C1 | -4 | · | · | 0 | ·
COc1ccc(OC)c(/C=N/NC(=O)CCN2CCN(C(c3ccccc3)c3ccccc3)CC2)c1 | -1 | 4 | 0 | -12 | ·
Cc1csc(NC(=O)CCNC(=O)c2ccc([N+](=O)[O-])cc2)n1 | 0 | 68* | -1 | -1 | 71*
CCN(CC)C(=O)c1cc(S(=O)(=O)N2CCCCC2)c[nH]1 | -3 | 4 | -1 | 0 | ·
Cc1ccc(S(=O)(=O)Cn2nnnc2C(c2ccccc2)N2CCN(c3ccccc3)CC2)cc1 (stereo unspecified) | -4 | 57* | -1 | 0 | 8
